Screening results from PubChem.
Compounds with a hit are over-represented: about 20% of the library has one in this group of screens.
Shiga inhibitor: Shiga toxin inhibition. 290,000 compounds, 9.2% hits. inhibition, % at 38.7 µM. Vero cells, Shiga toxin protein synthesis inhibition reporter; in the data active = inhibition mostly above about 28%, no sharp cut-off; inactive = mostly below about 43%
HCMV inh: blocks human cytomegalovirus replication | 410,000 compounds, 4.5% hits | HFF cells, HCMV-luciferase reporter, 72 h; active compounds read low | activity change, negative = inhibition, % at 57.5 µM | AID 1259415; in the data active = activity change below about -60%; inconclusive = no clear call, values can overlap the other calls; inactive = above about -39%
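Compounds were evaluated in HFFs infected with an HCMV luciferase reporter virus (MOI 1 PFU/cell). Luciferase in lysates collected 72 h post infection served as the replication measure.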
Pf growth 96h: P. falciparum growth inhibition at 96 hour, primary screen for plastid delayed-death inhibitors | P. falciparum luciferase reporter growth, 96 h | Potency, µM (highest dose often 28.7 µM), hits mostly inhibitors | 320,000 compounds, 6.9% hits
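P. falciparum expressing integrated firefly luciferase, in erythrocytes at 2% hematocrit, 0.05% parasitemia, incubated with compounds 96 h at 37 C, 5% CO2. Growth inhibition read as loss of luminescence; two-generation exposure targets delayed-death apicoplast inhibitors.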
Cycloheximide cs: affects cycloheximide protein synthesis inhibition readout, counter-screen | cell reporter, cycloheximide protein synthesis inhibition counterscreen | max response, % | 300,000 compounds, 12% hits; in the data active = max response mostly above about 13%, no sharp cut-off; inactive = mostly below about 14%; note: read at 38.3 µM for the half of the compounds with a filed dose
Pf growth 48h: P. falciparum growth inhibition at 48 hours (one generation) | P. falciparum luciferase growth in erythrocytes, 48 h | Potency, µM (series often up to 28.7 µM), most hits filed as inhibitors | 310,000 compounds, 5.9% hits
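Here the parasites carry a stable luciferase gene and grow inside erythrocytes in Albumax-based RPMI medium with compound for one erythrocytic cycle. Activity is scored as loss of luminescent signal.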
Numbers stand for hits; – = inactive; ? = inconclusive; · = not tested or not shown; [ ] = dose if it differs, or a comment. Unless noted, calls come from the whole dose curve; as a rule, active = well fitted inhibition curve with a large enough effect; inconclusive = small, poorly fitted or top-dose-only effect, or another doubt; inactive = no such curve, though single readings can be large or run the other way.

SMILES	Shiga inhibitor	HCMV inh	Pf growth 96h	Cycloheximide cs	Pf growth 48h
COc1ccc(S(=O)(=O)N2CCCCCC2)cc1NC(=O)CCCOc1ccccc1	·	–	?	·	9.3µM
COc1ccccc1CNC(=O)c1oc2ccc(S(=O)(=O)N3CCCCC3)cc2c1C	·	–	·	·	·
S=C(NCCc1ccccn1)Nc1ccc(Cl)cc1	48	-78	–	39	–
CCOC(=O)c1c(C)n(-c2ccc(C)cc2)c2ccc(OCC(O)CN3CCN(C)CC3)cc12 (stereo not given)	–	?	–	–	9.3µM
O=C(Cn1cnc2ccccc21)N/N=C/c1cccc([N+](=O)[O-])c1	–	–	–	–	–
NS(=O)(=O)c1cccc(NC(=O)COc2ccc([N+](=O)[O-])cc2)c1	–	?	–	–	9.3µM
N#Cc1ccc(CN2C=NS(=O)(=O)c3ccccc32)cc1	–	–	–	–	–
COc1ccccc1NC(=O)c1cc2ccccc2o1	64	–	5.2µM	39	–
CCCCNC(=O)c1nc2cc(C)c(C)cc2nc1-c1cccc(OC(F)(F)F)c1	·	–	·	·	·
CCOC(=O)c1sc(NC(=O)CSc2ncccn2)nc1C	41	–	13µM	–	–
COc1ccccc1-n1c(O)c(/C=N/N2CCCCC2)c(=O)n(-c2ccccc2OC)c1=S	33	–	–	–	–
Cc1cc(C(=O)CCl)c(C)n1CCc1ccccc1	–	-100	–	–	–
O=C(CSc1n[nH]c(=O)n1C1CC1)Nc1cc(Cl)ccc1Oc1ccccc1	–	–	?	–	?
Cc1ccc2c(CC(=O)NCC3(N4CCOCC4)CCCCC3)coc2c1C	·	–	9.3µM	·	?
Cc1ccc(C#N)c(SCC(=O)Nc2nccs2)n1	68	–	–	53	–
O=C(O)c1cc(-c2cccnc2)nc2ccc(Br)cc12	–	–	–	–	–
CCCn1c(=O)c2sccc2n2c(CCCC(=O)NCc3ccco3)nnc12	–	–	15µM	–	?
CC(=O)N1CCC(=O)N(C(C)C)c2ccccc21	–	–	?	–	–
Cc1ccc(CNC(=O)CN2CCN(Cc3ccc(C)cc3)C2=O)cc1	–	–	2.9µM	–	·
COc1cccc(CN(C)CC(=O)NCc2ccccc2Cl)c1	–	–	?	–	–
COc1ccc(S(=O)(=O)N2CCCCC2)cc1NC(=O)CSc1ncccn1	·	–	12µM	·	?
CCCC(C)C1(CC)C(=O)NC(=S)NC1=O (stereo not given)	–	·	?	–	?
O=C(/C=C/c1ccccc1)C1C(=O)c2ccccc2C1=O	42	–	–	33	–
Cc1ccc(-c2nc(S(=O)(=O)c3ccc(C)cc3)c(SCC(=O)NC3CCCCC3)o2)cc1	·	–	·	·	·
Cc1cc(C)c(NC(=O)Nc2ccc3c(c2)OCO3)c(C)c1	82.4	–	–	37.2	–
SMILES	Shiga inhibitor	HCMV inh	Pf growth 96h	Cycloheximide cs	Pf growth 48h
Oc1ccc(N=C/C=C/c2ccc(Br)cc2)cc1-c1nc2ccccc2s1	40	·	–	36	–
CCCn1c(=O)c2sccc2n2c(CCCC(=O)Nc3ccc(Oc4ccccc4)cc3)nnc12	·	-61	·	·	·
Cc1c(NC(=O)c2ccc(S(=O)(=O)Nc3ccccc3F)cc2)c(=O)n(-c2ccccc2)n1C	·	–	·	·	·
COc1ccccc1Oc1cn[nH]c1-c1ccc(OCC(=O)NN)cc1O	–	–	?	–	–[0.00184 µM]
CCOC(=O)CC1C(=O)NCCN1S(=O)(=O)c1ccc(Br)cc1 (stereo not given)	–	–	–	–	–
CC(C)CC(=O)NC(=S)Nc1ccc(N2CCN(C(=O)c3cccs3)CC2)cc1	–	–	?	–	10µM
